Assay outcomes from PubChem.
An excerpt weighted towards active compounds, which were near 6.9% of everything screened.
S-ASM inh: blocks human secretory acid sphingomyelinase; 340,000 compounds, 0.006% hits; placental ASM, HMU-PC fluorogenic substrate, 60 min; Potency, µM (top dose mostly 57.5 µM), for the others: at the highest dose activity change, negative = inhibition, actives largely listed as inhibitors; P17405; AID 504937; further: potency means the concentration at half of the fitted maximal effect
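qHTS format. ASM enzyme prepared from human placenta hydrolyses the fluorogenic substrate HMU-PC0 (9 uM final) over 60 min at 37 °C after a 10 min compound preincubation.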
MCF10A rereplic: DNA re-replication induction in MCF 10a cells; Potency, µM (series often up to 46.1 µM), inactives show at the top dose activity, positive = re-replication, most hits filed as activators; 350,000 compounds, 2.9% hits; MCF 10A DNA re-replication, Hoechst nuclear intensity, 48 h; AID 624296; further: potency means the concentration at half of the fitted maximal effect; % of control where 0% means no effect; nearly all actives have a fitted effect of over 50% in size
SW480 rereplic: inducers of DNA re-replication in SW480 colon cancer cells; SW480 DNA re-replication, Hoechst DNA content imaging, 48 h; Potency, µM (series often up to 46.1 µM), inactives show top-dose re-replication activation, most hits filed as activators; 340,000 compounds, 1.8% hits; further: potency means the concentration at half of the fitted maximal effect; % of control where 0% means no effect; nearly all actives have a fitted effect of over 55% in size
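Readout is total intensity of Hoechst-stained nuclei, excited at 405 nm and collected at 500-530 nm. Compound treatment lasted 48 hr at 37 C in 5% CO2 before staining.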
KB-3-1 cytotox: KB-3-1 parental cell cytotoxicity; KB-3-1 viability, CellTiter-Glo ATP luminescence, 72 h; 400,000 compounds, 1.4% hits; AID 1347075; Potency, µM (highest dose often 46.1 µM), most hits filed as cytotoxic; further: potency means the concentration at half of the fitted maximal effect; on the % scale 0 is the no-effect control and ±100 the full control effect; nearly all actives have a fitted effect of over 60% in size
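Cytotoxicity in the drug-sensitive parental line KB-3-1 was scored as loss of CellTiter-Glo luminescence following 72 h incubation with compound. Values come from curve fitting of normalized concentration-response data.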
KB-V1 cytotox: KB-V1 MDR subline cytotoxicity; 400,000 compounds, 3.4% hits; Potency, µM (doses to about 46.1 µM), actives largely listed as cytotoxic; KB-V1 MDR cells viability, CellTiter-Glo, 72 h; further: potency means the concentration at half of the fitted maximal effect; on the % scale 0 is the no-effect control and ±100 the full control effect; nearly all actives have a fitted effect of over 60% in size
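In this primary screen, KB-V1 cells overexpressing P-gp are incubated with library compounds (lowest to highest concentration) for 72 h at 37 degrees C before a luminescent ATP viability read.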
Giardia killer: Giardia lamblia killing; Giardia lamblia trophozoite viability; activity change, % at 7.66 µM, hits read low; 340,000 compounds, 0.15% hits; AID 540267; in the data active means activity change below about -80%; inconclusive means between about -30% and that limit;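 further: parasites exposed to compound for two days anaerobically before the ATP read; on the % scale 0 is the no-effect control and ±100 the full control effect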
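Killing of trophozoites was scored by loss of ATP luminescence after a 48 hrs anaerobic exposure to compounds at 37 deg C, using 100 cells per well.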
An asterisk follows results filed as active; i = inactive; ? = inconclusive; / = not tested or not shown. Unless noted, the call rests on the fitted dose curve; in most records, active means well fitted curve in the direction sought with a large enough effect; inconclusive means small, poorly fitted or top-dose-only effect, or another doubt; inactive means no such curve, though single readings can be large; an effect the other way counts as inactive or inconclusive.

SMILES	S-ASM inh	MCF10A rereplic	SW480 rereplic	KB-3-1 cytotox	KB-V1 cytotox	Giardia killer
Cc1ccc(NC(=O)c2cccc(-n3cnnn3)c2)cc1Cl	-4%	?	0.65µM*	i	i	17
CCOC(=O)C1CCN(C(=O)c2cccc(NS(=O)(=O)c3ccc(F)c(F)c3)c2)CC1	1%	-4%	-1%	i	i	-9
COc1ccccc1/C=c1/[nH]c(=O)/c(=C\c2ccccc2OC)[nH]c1=O	/	/	/	i	?	/
COc1ccc(CNC(=O)C2Cc3c(-c4cccc(C(C)=O)c4)ccnc3O2)cc1OC (centres undefined)	/	/	/	?	i	/
O=C(C[C@H]1CC[C@H]2[C@@H](COC[C@@H](O)CN2Cc2cc(F)ccc2F)O1)NCc1ccc(Cl)cc1	/	/	/	i	?	/
COc1cccc(-c2cn3nc4c(nc3n2)CCCC4)c1	i	?	?	18µM*	?	?
Cc1ccc(NC(=O)c2cccs2)cc1[N+](=O)[O-]	-5%	5%	6%	i	?	8
N#C/C(=C/c1ccc(Sc2nc3ccccc3[nH]2)o1)c1cccc(Br)c1	7%	?	30%	?	18µM*	12
COc1ccc(C(CNC(=O)CSc2ccc(Br)cc2)N2CCOCC2)cc1 (centres undefined)	4%	1%	-81%	i	i	0
CN1CCN(c2ccc(CNC(=O)c3cc4ccccc4o3)cc2)CC1	1%	23µM*	-5%	i	i	12
COc1cc(C(=O)Nc2ccccc2C2COC(=O)C2=N)cc(OC)c1OC (centres undefined)	2%	-5%	-19%	i	12µM*	7
CCCCCCCCCC[n+]1cccc2cc(Cl)ccc21	/	/	/	5.2µM*	i	/
O=C1Nc2ccccc2Oc2cc([N+](=O)[O-])cc(Oc3ccccc3)c21	-20%	?	16%	i	i	-8
C=CCNC(=O)c1ccc(CN2CCC(Cc3ccccc3)CC2)cc1	1%	3%	?	i	i	11
CCOC(=O)c1ccc(N2C(=O)c3n[nH]c(-c4cccs4)c3C2c2cccc(OC)c2)cc1 (centres undefined)	/	/	/	?	i	/
O=C1c2ccccc2-c2cc([N+](=O)[O-])c([N+](=O)[O-])cc21	/	/	/	?	i	/
Cc1nc(Nc2nc3c(c(=O)[nH]2)CCC3)nc2ccccc12	-2%	?	-85%	5.8µM*	?	3
O=C(Nc1nc(-c2ccccc2)c(C(=O)c2ccccc2)s1)c1ccc(S(=O)(=O)N2CCCC2)cc1	-1%	?	-106%	16µM*	3.7µM*	-16
CCOC1CCCc2oc(-c3ccc(N(C)C)cc3)c(C(=O)OC)c21 (centres undefined)	/	/	/	?	8.2µM*	/
COc1ccc(S(=O)(=O)Nc2ccccc2C(N)=O)cc1OC	-3%	-7%	6.5µM*	i	i	10
COc1cccc(-n2c(SCc3ccc(F)cc3)nc3c([nH]c4ccccc43)c2=O)c1	/	/	/	i	?	/
Cc1ccccc1CC(=O)NC1CCCCCC1	-3%	8%	0.92µM*	i	i	-6
CCOC(=O)Cn1nc(C)cc1NC(=O)c1cc(OC)c(OC)c(OC)c1	3%	23µM*	-2%	i	i	6
COc1ccc(Cl)cc1NC(=O)CN(C)CC(=O)Nc1cc(OC)c(OC)c(OC)c1	0%	?	?	4.6µM*	i	14
C[n+]1c2n(c3ccccc31)N=C(c1cc(C(C)(C)C)c(O)c(C(C)(C)C)c1)CS2	-27%	16µM*	?	4.1µM*	i	-10
Cc1nn2cc(-c3cccc(Cl)c3)cnc2c1Cl	-1%	9.2µM*	6.5µM*	13µM*	5.8µM*	-17
Cc1cccn2c(=O)c3cc(C(=O)NCCN4CCOCC4)c(=N)n(CCN4CCOCC4)c3nc12	323%	12µM*	26µM*	i	?	5
COC(=O)CNC(=O)C(C)(C)Oc1ccc(Cl)cc1	4%	-12%	-7%	i	i	-6
CCN(CC)CCN(C(=O)c1ccc(C(=O)c2ccccc2)cc1)c1nc2cc3c(cc2s1)OCO3	-10%	10%	-8%	i	i	10
